Test results taken from PubChem BioAssay (Tox21).
Several values for one entry are separate records, joined by “and”; a condition that tells them apart may be missing. Identical values can stand only once. Inconclusive results are not listed. Where a structure was tested more than once in an assay, its records may differ in their call. Activity calls are given as the source filed them. Unless noted, calls come from the whole dose curve.

Tests used:
[1] = Nuclear factor erythroid 2-related factor 2/antioxidant responsive element (Nrf2/ARE) small molecule agonists: qHTS cell viability counter screen in human keratinocytes (AID 1919968; active = well fitted curve in the direction sought with a large enough effect in the repeat runs; an effect the other way counts as inactive or inconclusive; note: nearly all actives have a fitted effect of over 55% in size; note: potency is the fitted concentration of half-maximal effect)
Procedure, shortened: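 HaCaT ARE reporter line, 1,500 cells/well; 5 h settle, 37 C/5% CO2; cpd in DMSO pinned; 23 h exposure; CellTiter-Fluor, 1 h; fluorescence.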

[2] = Nuclear factor erythroid 2-related factor 2/antioxidant responsive element (Nrf2/ARE) small molecule agonists: luciferase reporter gene qHTS assay in human keratinocytes (AID 1919969); note: nearly all actives have a fitted effect of over 35% in size; note: potency is the fitted concentration of half-maximal effect
[3] = biological target: Gonadotropin-releasing hormone receptor (Homo sapiens) (UniProt P30968); assay: Human gonadotropin-releasing hormone receptor (GnRHR) small molecule agonists, calcium flux assay in GnRHR-HEK293 cells (AID 1920063); note: nearly all actives have a fitted effect of over 35% in size
Chain of Gonadotropin-releasing hormone receptor (Homo sapiens) (P30968 whole entry, looked up): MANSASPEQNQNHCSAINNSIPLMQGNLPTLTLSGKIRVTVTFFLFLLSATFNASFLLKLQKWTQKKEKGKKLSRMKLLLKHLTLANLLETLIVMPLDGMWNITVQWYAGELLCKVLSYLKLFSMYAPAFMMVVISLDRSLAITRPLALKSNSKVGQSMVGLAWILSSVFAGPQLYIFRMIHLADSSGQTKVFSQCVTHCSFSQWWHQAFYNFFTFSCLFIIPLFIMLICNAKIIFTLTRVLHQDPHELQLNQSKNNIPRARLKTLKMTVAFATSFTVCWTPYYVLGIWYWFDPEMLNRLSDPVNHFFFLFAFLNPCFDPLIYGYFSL
Procedure, shortened: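 GnRHR-HEK293, 1500 cells/well, 18 h 37 C/5% CO2; Ca dye 1 h 37 C; cpd pinned (DMSO), agonist mode; kinetic FL 480/540, 3 min, 1 s reads; 15 conc, n=3.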

[4] = biological target: KiSS-1 receptor (Homo sapiens) (UniProt Q969F8); assay: Human kisspeptin (KISS1R) small molecule agonists, calcium flux assay in KISS1R-HEK293 cells (AID 1920064; active = well fitted curve in the direction sought with a large enough effect in the repeat runs; an effect the other way counts as inactive or inconclusive)
Chain of KiSS-1 receptor (Homo sapiens) (Q969F8 whole entry, looked up): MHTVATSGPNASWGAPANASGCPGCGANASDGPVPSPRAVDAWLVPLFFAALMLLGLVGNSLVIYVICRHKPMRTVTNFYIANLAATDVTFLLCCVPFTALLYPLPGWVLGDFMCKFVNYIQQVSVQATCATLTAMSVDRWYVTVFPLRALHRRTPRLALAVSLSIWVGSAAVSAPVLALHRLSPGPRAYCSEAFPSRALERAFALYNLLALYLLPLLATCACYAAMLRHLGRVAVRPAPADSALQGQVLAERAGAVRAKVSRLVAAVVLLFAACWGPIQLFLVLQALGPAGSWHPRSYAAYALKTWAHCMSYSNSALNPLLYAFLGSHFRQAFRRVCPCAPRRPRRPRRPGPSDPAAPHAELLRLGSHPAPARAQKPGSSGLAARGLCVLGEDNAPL
Procedure, shortened: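 Stable human KISS1R HEK293 line; 18 h plating, 37 C/5% CO2; calcium dye 1 h 37 C; compound pin transfer; kinetic fluorescence Ex/Em 480/540, 3 min.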

[5] = G protein-coupled receptor (GPCR) small molecule agonists, calcium flux assay: HEK293 wild type cell line counter screen (AID 1920065)
Procedure, shortened: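 Kinetic fluorescence at Ex/Em 480/540, recorded every second over 3 min, served as the read-out after compound addition. Each compound was tested at 15 concentrations in triplicate on cells pre-loaded with calcium dye for 1 h.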

[6] = p53 small molecule agonists, cell-based qHTS assay with rat liver microsomes (AID 1963578)
Procedure, shortened: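 Metabolic activation by rat liver microsomes and NADPH, each 0.5 mg/mL final, added right after compounds to p53RE-bla reporter cells (4,000/well, plated 5 h earlier). 16 h at 37 C, then LiveBLAzer substrate for 2 h at room temperature in the dark; fluorescence read-out.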

[7] = p53 small molecule agonists, cell-based qHTS assay with rat liver microsomes: qHTS cell viability counter screen (AID 1963580); note: nearly all actives have a fitted effect of over 45% in size
Procedure, shortened: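 In HCT-116 cells carrying a p53 response element-bla reporter, compounds were metabolically activated in situ by rat liver microsomes with NADPH over 16 h. Cell ATP content then served as the cytotoxicity measure.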

[8] = p53 small molecule agonists, cell-based qHTS assay: qHTS cell viability counter screen (AID 1963581); note: nearly all actives have a fitted effect of over 45% in size; note: potency is the fitted concentration of half-maximal effect
Procedure, shortened: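 HCT-116 p53RE-bla cells, 4,000/well, plated 5 h before compound pin transfer; 16 h at 37 C; bla substrate 2 h RT; then CellTiter-Glo, 30 min RT, luminescence.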

[9] = biological target: 5-hydroxytryptamine receptor 2A (Homo sapiens) (UniProt P28223); assay: 5-hydroxytryptamine receptor 2A (HTR2A) small molecule antagonists, cell-based qHTS assay (AID 1963586); note: nearly all actives have a fitted effect of over 45% in size
Chain of 5-hydroxytryptamine receptor 2A (Homo sapiens) (P28223 whole entry, looked up): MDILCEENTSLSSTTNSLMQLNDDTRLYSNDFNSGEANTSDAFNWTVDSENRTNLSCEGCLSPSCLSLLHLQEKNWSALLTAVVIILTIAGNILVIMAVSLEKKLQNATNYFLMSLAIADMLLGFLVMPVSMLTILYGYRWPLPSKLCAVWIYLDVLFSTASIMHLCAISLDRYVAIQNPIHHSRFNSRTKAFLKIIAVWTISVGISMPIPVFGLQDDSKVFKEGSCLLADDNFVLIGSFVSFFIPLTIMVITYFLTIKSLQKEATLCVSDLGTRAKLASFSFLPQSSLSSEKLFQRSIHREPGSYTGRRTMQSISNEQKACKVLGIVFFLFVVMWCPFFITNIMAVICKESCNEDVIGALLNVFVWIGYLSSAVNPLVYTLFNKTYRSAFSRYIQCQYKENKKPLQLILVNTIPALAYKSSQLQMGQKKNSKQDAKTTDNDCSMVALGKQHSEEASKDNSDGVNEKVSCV
Procedure, shortened: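 Antagonist-mode intracellular calcium assay: DOI (4 nM) added after 5 min compound pre-incubation at room temperature to dye-loaded HTR2A-CHO cells. Fluorescence followed for 3 min, sampled every second.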

[10] = biological target: 5-hydroxytryptamine receptor 2A (Homo sapiens) (UniProt P28223); assay: 5-hydroxytryptamine receptor 2A (HTR2A) small molecule agonists, cell-based qHTS assay (AID 1963587); note: nearly all actives have a fitted effect of over 30% in size
Procedure, shortened: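 HTR2A-CHO cells, plated 18 h at 37 C/5% CO2, dye-loaded 1 h at 37 C; compounds in DMSO added by pin tool (agonist mode). Intracellular calcium flux read as kinetic fluorescence on FDSS over 2 min at 1 s intervals.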

[11] = biological target: Muscarinic acetylcholine receptor M1 (Homo sapiens) (UniProt P11229); assay: Cholinergic receptor muscarinic 1 (CHRM1) small molecule antagonists, cell-based qHTS assay (AID 1963588); note: nearly all actives have a fitted effect of over 40% in size; note: potency is the fitted concentration of half-maximal effect
Chain of Muscarinic acetylcholine receptor M1 (Homo sapiens) (P11229 whole entry, looked up): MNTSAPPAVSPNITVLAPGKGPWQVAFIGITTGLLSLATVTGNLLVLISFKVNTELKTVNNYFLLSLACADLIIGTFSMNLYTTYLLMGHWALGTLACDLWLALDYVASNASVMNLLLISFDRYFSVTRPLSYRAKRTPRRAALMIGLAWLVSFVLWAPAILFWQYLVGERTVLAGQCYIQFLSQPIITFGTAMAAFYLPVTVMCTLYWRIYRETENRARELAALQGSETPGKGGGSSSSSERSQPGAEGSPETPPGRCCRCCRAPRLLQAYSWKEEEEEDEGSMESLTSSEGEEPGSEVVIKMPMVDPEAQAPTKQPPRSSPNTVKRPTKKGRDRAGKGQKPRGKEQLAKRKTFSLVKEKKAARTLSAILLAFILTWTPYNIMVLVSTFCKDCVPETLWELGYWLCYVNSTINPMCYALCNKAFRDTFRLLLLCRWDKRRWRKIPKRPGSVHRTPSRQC
Procedure, shortened: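 CHRM1-CHO calcium-flux assay, antagonist mode. Cells were seeded 18 h, dye-loaded 1 h at 37 C and given compound for 5 min at RT, then acetylcholine was added at 50nM. FDSS fluorescence was read 3 min; 15 concentrations, three runs.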

[12] = biological target: Muscarinic acetylcholine receptor M1 (Homo sapiens) (UniProt P11229); assay: Cholinergic receptor muscarinic 1 (CHRM1) small molecule agonists, cell-based qHTS assay (AID 1963589); note: nearly all actives have a fitted effect of over 35% in size
Procedure, shortened: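 Human M1 in stable CHO line; 18 h plating, 1 h dye load 37 C; cpd added (agonist mode); Ca2+ fluorescence kinetic read, 1 s intervals; 15 conc, 3 runs.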

[13] = cAMP Responsive Elements (CRE) small molecule agonists, cell-based qHTS assay (AID 1963590)
Procedure, shortened: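 HEK 293T CRE-bla, 2,000 cells/well, 18 h preincubation 37 C/5% CO2; cpds (DMSO) pinned, 3 h; LiveBLAzer B/G FRET substrate, 2 h RT.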

[14] = cAMP Responsive Elements (CRE) small molecule antagonists, cell-based qHTS assay (AID 1963591; active = well fitted inhibition curve with a large enough effect in the signal ratio in the repeat runs, not every such curve was filed as active; the % refers to the signal ratio)
Procedure, shortened: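 Beta-lactamase reporter read by FRET substrate (LiveBLAzer B/G) after 2 h at room temperature. CRE-bla HEK293T cells had received compound plus 0.25 uM (final) NKH477 for 3 h at 37 °C.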

[15] = biological target: Beta-2 adrenergic receptor (Homo sapiens) (UniProt P07550); assay: Adrenergic beta2 receptor (ADRB2) small molecule antagonists, cell-based qHTS assay (AID 1963592); note: nearly all actives have a fitted effect of over 50% in size; note: potency is the fitted concentration of half-maximal effect
Chain of Beta-2 adrenergic receptor (Homo sapiens) (P07550 whole entry, looked up): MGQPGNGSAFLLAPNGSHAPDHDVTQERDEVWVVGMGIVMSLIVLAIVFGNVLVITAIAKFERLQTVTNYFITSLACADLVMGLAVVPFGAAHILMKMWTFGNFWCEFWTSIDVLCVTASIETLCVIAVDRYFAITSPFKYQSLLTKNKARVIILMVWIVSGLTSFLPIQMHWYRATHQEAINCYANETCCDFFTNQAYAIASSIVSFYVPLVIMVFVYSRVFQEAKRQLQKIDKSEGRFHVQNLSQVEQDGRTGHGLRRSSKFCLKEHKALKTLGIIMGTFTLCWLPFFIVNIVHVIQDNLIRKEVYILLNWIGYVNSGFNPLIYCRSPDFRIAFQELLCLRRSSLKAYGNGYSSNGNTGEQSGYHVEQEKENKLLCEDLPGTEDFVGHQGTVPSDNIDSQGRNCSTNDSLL
Procedure, shortened: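 Cells (CHO, stable ADRB2 overexpression) incubated 18-20hr at 37C; compounds added from DMSO; agonist mix (1nM isoproterenol, 100uM IBMX, 25uM Ro-20-1724) added; 0.5hr RT; d2-cAMP and anti-cAMP-cryptate added; 1hr RT; 665/615 nm read.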

[16] = biological target: D(2) dopamine receptor (Homo sapiens) (UniProt P14416); assay: Dopamine D2 receptor (DRD2) small molecule agonists, cell-based qHTS assay (AID 1963594); note: nearly all actives have a fitted effect of over 35% in size; note: potency is the fitted concentration of half-maximal effect
Chain of D(2) dopamine receptor (Homo sapiens) (P14416 whole entry, looked up): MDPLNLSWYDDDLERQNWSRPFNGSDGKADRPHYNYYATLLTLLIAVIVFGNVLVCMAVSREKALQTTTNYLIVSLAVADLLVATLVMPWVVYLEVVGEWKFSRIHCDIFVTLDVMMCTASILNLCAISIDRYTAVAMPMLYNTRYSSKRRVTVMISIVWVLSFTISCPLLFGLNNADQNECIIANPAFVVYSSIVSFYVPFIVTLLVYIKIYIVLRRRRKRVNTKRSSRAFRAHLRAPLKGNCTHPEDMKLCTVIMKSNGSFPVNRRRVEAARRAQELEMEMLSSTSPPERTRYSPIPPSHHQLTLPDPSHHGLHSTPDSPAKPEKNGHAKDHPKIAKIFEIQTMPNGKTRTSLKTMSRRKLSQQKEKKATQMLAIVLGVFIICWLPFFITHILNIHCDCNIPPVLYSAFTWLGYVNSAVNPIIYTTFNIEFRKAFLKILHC
Procedure, shortened: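 HEK293 cells stably expressing DRD2 were cultured 24 h at 37 C, then given Ro20-1724 (0.1 mM final) and compounds for 10 min at room temperature. NKH477 (200nM) was then added for 30 min. cAMP was read by HTRF.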

[17] = biological target: D(2) dopamine receptor (Homo sapiens) (UniProt P14416); assay: Dopamine D2 receptor (DRD2) small molecule antagonists, cell-based qHTS assay (AID 1963595; active = well fitted inhibition curve with a large enough effect in the signal ratio in the repeat runs, with a control signal flat; the % refers to the signal ratio)
Procedure, shortened: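 DRD2-HEK293; 0.1 mM Ro20-1724; cpd 10 min RT; NKH477 200 nM + quinpirole 12 nM, 30 min RT; HTRF cAMP (cAMP-d2/anti-cAMP cryptate), 665/620 nm ratio after 1 h.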

[18] = p53 small molecule agonists, cell-based qHTS assay with human liver microsomes: qHTS cell viability counter screen (AID 1963579); note: nearly all actives have a fitted effect of over 45% in size
Procedure, shortened: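 Metabolic activation used human liver microsomes and NADPH, both 0.5 mg/mL final, over 16 hours at 37 C on p53RE-bla cells (4,000/well). Cytotoxicity measured by CellTiter-Glo luminescence, 30 min at room temperature.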

[19] = p53 small molecule agonists, cell-based qHTS assay (AID 1963582; active = well fitted activation curve with a large enough effect in the signal ratio in the repeat runs, not every such curve was filed as active; the % refers to the signal ratio)
Procedure, shortened: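 Reporter line: p53RE-bla. Pre-incubation 5 h, 37 C, 5% CO2; compound (DMSO, pin tool) 16 h, 37 C; B/G FRET substrate 2 h RT; fluorescence intensity read.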

[20] = biological target: Beta-2 adrenergic receptor (Homo sapiens) (UniProt P07550); assay: Adrenergic beta2 receptor (ADRB2) small molecule agonists, cell-based qHTS assay (AID 1963593);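 note: CHO cells stably overexpressing human ADRB2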
Procedure, shortened: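 CHO cells stably over-expressing ADRB2 were plated overnight at 37C, then dosed with compounds plus a stimulation mix containing 100uM IBMX and 25uM Ro-20-1724 for 0.5hr at room temperature. cAMP was measured by HTRF competition, 1hr.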

Measured: Potency

ClCCOCOCCCl
not listed: [18] | [19] | [20]
inactive: all other assays above

O=C(O)CC[N+](=O)[O-]
not listed: [7] | [8] | [9] | [12]
inactive: all other assays above

Cc1coc2c1CCC(C)C2 (centres undefined)
not listed: [14] | [18] | [20]
inactive: all other assays above

C[C@]12CCC(=O)C(O)=C1CC[C@@H]1[C@@H]2CC[C@]2(C)C(=O)CC[C@@H]12
not listed: [7] | [12] | [13] | [14] | [19]
inactive: all other assays above

Cc1cccc(C)c1N
not listed: [18] | [20]
inactive: all other assays above

O=C(O)CCCc1ccc(N(CCCl)CCCl)cc1
not listed: [7] | [9] | [10] | [11] | [12] | [15] | [19]
inactive: all other assays above

O=c1oc2ccccc2c(O)c1C(CC(O)c1ccc(-c2ccc(Br)cc2)cc1)c1ccccc1 (centres undefined)
active: [8] 19.3 µM | [11] 25.1 µM
not listed: [7] | [13] | [14] | [17] | [18] | [19]
inactive: all other assays above

O=NN1CCCCC1
not listed: [18] | [20]
inactive: all other assays above

COc1ccc(C=O)cc1OC
69.3 µM (active) and inactive: [2]
not listed: [7] | [11] | [18] | [20]
inactive: all other assays above

O=C(Cl)c1ccccc1
not listed: [18] | [20]
inactive: all other assays above

Cc1cccc(C#N)c1
not listed: [14] | [16] | [18] | [20]
inactive: all other assays above

CCNc1nc(Cl)nc(NC(C)C)n1
not listed: [15] | [18]
inactive: all other assays above

Cc1cc(Cl)ccc1OCC(=O)O
not listed: [7] | [12] | [13] | [15] | [18]
inactive: all other assays above

CCCCCCCCOC(=O)c1ccc(C(=O)OCCCCCCCC)c(C(=O)OCCCCCCCC)c1
not listed: [7] | [18]
inactive: all other assays above

O=C(Nc1ccc(Br)cc1)c1cc(Br)cc(Br)c1O
inactive and 3.97 µM (active): [8]
active: [1] 6.09 µM and 6.11 µM and 7.5 µM | [2] 54.3 µM and 10.9 µM and 13.3 µM
not listed: [7] | [9] | [10] | [11] | [12] | [13] | [19]
inactive: all other assays above

CCOP(=S)(OCC)SCSc1cc(Cl)ccc1Cl
not listed: [7] | [8] | [20]
inactive: all other assays above

CCCN(CCC)c1c([N+](=O)[O-])cc(C(C)C)cc1[N+](=O)[O-]
active: [2] 9.48 µM and 15.4 µM
not listed: [18]
inactive: all other assays above

CCCCCCOC(=O)c1ccccc1C(=O)OCCCCCC
not listed: [11] | [13] | [18] | [19] | [20]
inactive: all other assays above

OCCSCSCCO
not listed: [18] | [20]
inactive: all other assays above

C=CCN=C=S
not listed: [18]
inactive: all other assays above

OCc1ccco1
not listed: [18]
inactive: all other assays above

CN(CCCC(=O)c1cccnc1)N=O
not listed: [17] | [18] | [20]
inactive: all other assays above

Cc1cccc(N=Nc2ccc(N(C)C)cc2)c1
active: [2] 247 nM and 1.72 µM
not listed: [18]
inactive: all other assays above

OC(c1ccc(Cl)cc1)(c1cncnc1)c1ccccc1Cl (centres undefined)
active: [15] 69.8 µM
24.8 µM (active) and inactive: [2]
not listed: [14] | [18] | [20]
inactive: all other assays above

Cc1nn(-c2cc(NS(C)(=O)=O)c(Cl)cc2Cl)c(=O)n1C(F)F
not listed: [18]
inactive: all other assays above

COC[C@H](C)N(C(=O)CCl)c1c(C)csc1C
not listed: [18]
inactive: all other assays above

CCOP(=S)(OCC)OP(=S)(OCC)OCC
not listed: [6]
inactive: all other assays above

CN1C[C@H](C(=O)N[C@]2(C)O[C@@]3(O)[C@@H]4CCCN4C(=O)[C@H](Cc4ccccc4)N3C2=O)C=C2c3cccc4[nH]cc(c34)C[C@H]21
active: [16] 1.23 µM
1.45 µM (active) and inactive: [8]
inactive: [1] | [2] | [3] | [4] | [5] | [18] | [7] | [19] | [13] | [20]

CC(C)[N+](C)(CCC(C(N)=O)(c1ccccc1)c1ccccc1)C(C)C
active: [11] 0.0023 µM
not listed: [6] | [15]
inactive: all other assays above

CCCBr
not listed: [6] | [7] | [10] | [15] | [20]
inactive: all other assays above
